Compound activity deposited in PubChem BioAssay by several laboratories.
The sample as a whole holds a higher share of hits than the screen did.
HIV RNase H inh-1 – HIV-1 RT RNase H inhibitors, primary screen, biochemical, fluorescence; AID 565, 2006; inhibition, % at 10 µM; Gag-Pol polyprotein (Human immunodeficiency virus type 1 group M subtype B (isolate …; 1.9% of 65,000 active; RT-RNase H RNA/DNA duplex cleavage; in the data active = inhibition above about 50%
RmlC RmlD mix – RmlC and RmlD coupled enzyme inhibitors, primary screen, biochemical, 384-well, compound mixtures, retest | 0.39% of 110,000 active | inhibition, % at 5.5 µM | RmlC/RmlD coupled enzyme inhibition, 384-well mixture HTS; in the data active = inhibition above about 30%, passing the limit was not always enough; inconclusive = no clear call, values can overlap the other calls
HIV RNase H inh-2 – HIV-1 RT RNase H inhibitors, retest, confirmation, biochemical; shares compounds with HIV RNase H inh-1; Recombinant RT RNase H, fluorescent RNA/DNA duplex cleavage; inhibition, % at 10 µM; 39% of 1,000 active; AID 651, 2007; in the data active = inhibition above about 48%; inconclusive = no clear call, values can overlap the other calls
Active calls of the source: *; i = inactive; ? = inconclusive; nt = not tested or not shown.

SMILES	HIV RNase H inh-1	RmlC RmlD mix	HIV RNase H inh-2
CCOC(=O)CCc1c(C)nc(SCCCn2c(=O)[nH]c3ccccc32)c(C#N)c1C	86*	6	20
COc1cccc(OCC(=O)Nc2c(C(=O)Nc3ccc(OC)cc3OC)oc3ccccc23)c1	89*	nt	93*
CC(=O)c1cccc(NC(=O)c2cc(-c3ccc(C)cc3)on2)c1	52*	-14	57*
CN1CSC2=C(C#N)C(c3cccc(OCc4ccccc4)c3)CC(=O)N2C1 (stereo unspecified)	73*	-9	60*
O=C(c1ccco1)N1CCN(C(=O)c2cc(-c3ccncc3)nc3ccc(Br)cc23)CC1	7	7	nt
Cc1ccc2cc(C#N)c(SCC(=O)NCC3CCCO3)nc2c1 (stereo unspecified)	-37	-1	nt
c1ccc2c(c1)nnn2Cc1nnc2sc(-c3ccc4c(c3)OCCO4)nn12	91*	-1	52*
Cc1cc(C)cc(SCc2noc(C(=O)NCCN(C)C)c2C(=O)NCCN(C)C)c1	nt	7	nt
O=C(O)c1cc(-c2ccco2)nc2ccc(Br)cc12	78*	-2	8
Nc1cc(C(=O)N2CCCC2)cc(C(=O)N2CCCC2)c1	-5	4	nt
COc1ccc(C2C(C#N)=C(N)N(c3sc4c(c3C#N)CCCC4)C3=C2C(=O)CC(C)(C)C3)cc1 (stereo unspecified)	nt	8	nt
CC(C)OC(=O)c1nn2c(C(F)(F)F)cc(-c3ccc(Br)o3)nc2c1Br	66*	-4	-7
CCOC(=O)C1=C(C)N(CCCC(=O)O)C(=O)NC1c1ccccc1OS(=O)(=O)c1ccc(C)cc1 (stereo unspecified)	nt	-1	nt
CCCCNC(=O)CC1Nc2ccccc2NC1=O (stereo unspecified)	0	-4	nt
c1ccc(Cn2nnc(-c3ccccc3)n2)cc1	nt	5	nt
COCCCn1c2nc3ccccc3nc2c2c(=O)n(Cc3ccc(Cl)cc3)cnc21	18	21	nt
CC(C)N(C(=O)COC(=O)c1cc(Cl)cc(Cl)c1N)C(C)C	nt	-7	nt
COc1ccc(N2CSC3=C(C#N)C(c4ccc(OC)c(OC)c4)CC(=O)N3C2)c(OC)c1 (stereo unspecified)	82*	13	67*
COC(=O)C(N)Cc1ccc(O)c(O)c1 (stereo unspecified)	nt	22	nt
OCC[C@@H]1C[C@@H](O)[C@H](O)[C@]2(CCCCO2)O1	nt	-9	nt
Nc1ccc(-c2nc3ccccc3[nH]2)cc1	-1	19	nt
CC(=O)c1cccc(NC(=O)CSc2nnc(-c3ccc(S(=O)(=O)N4CCCC4)cc3)o2)c1	21	7	nt
O=C(c1ccco1)N1CCN(C(=O)c2cc(-c3ccccc3)nc3ccccc23)CC1	nt	12	nt
COc1cc(/C=C2/C(=N)N3C=CSC3=NC2=O)ccc1OCCCOc1ccccc1C	nt	13	nt
Cc1cc(NS(=O)(=O)c2ccccc2)cc(Cl)c1O	78*	-6	9
SMILES	HIV RNase H inh-1	RmlC RmlD mix	HIV RNase H inh-2
CC(C)c1nnc(NC(=O)c2c(O)c3cccc4c3n(c2=O)CC4)s1	-21	nt	nt
Cc1ccc(-c2c(=O)n(OCc3ccccn3)c3ccccc3[n+]2[O-])cc1	nt	-84	nt
COC(=O)c1ccc2c(=O)[nH]c(CN3c4ccccc4CC3C)nc2c1 (stereo unspecified)	63*	-6	61*
CC(=O)Oc1cc2oc(=O)cc(C)c2cc1OC(C)=O	-5	i	nt
NC(=O)c1ccccc1NC(=O)NC1CCCCC1	nt	2	nt
c1cncc(-c2nn3c(Cn4cnc5ccccc54)nnc3s2)c1	97*	-6	68*
CCCCOCCCn1c(N)c(C(=O)OC(C)COC)c2nc3ccccc3nc21 (stereo unspecified)	7	30	nt
CCOc1cccc(-c2nnc3sc(-c4cc(OC)c(OC)c(OC)c4)nn23)c1	-3	nt	nt
Cc1nnc(SCCn2c(N3CCN(c4ccccc4)CC3)nc3c2c(=O)n(C)c(=O)n3C)s1	-1	nt	nt
CCOc1cccc(C=Nc2cc(C)cc(C)c2O)c1O	91*	-6	74*
Fc1ccc(-n2[nH]nnc2=S)cc1N1CCCC1	63*	-5	-6
CN1C(=O)N(C)C(=O)C(CCc2ccccn2)(CCc2ccccn2)C1=O	-8	9	nt
